From article PMC12136788
Over roughly 24,000 sequences, “enrichment r” has its median near 0.99; the highest 2% begin near 3.7. The sample holds the highest values, similar sequences and a random draw of the others, so the mix is not that of the screen.

T1: UNK ZnF1-3 (human, UniProt Q9C0B0 31-174)
T1 sequence: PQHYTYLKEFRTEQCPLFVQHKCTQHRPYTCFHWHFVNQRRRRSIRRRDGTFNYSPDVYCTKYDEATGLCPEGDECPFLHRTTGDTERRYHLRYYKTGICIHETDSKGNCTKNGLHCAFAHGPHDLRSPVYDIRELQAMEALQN

B1: 74654529_74654649_2250_CDS_ENSG00000113161_ENST00000287936|human|control|control (ssRNA)
RNA: GGGAGUUCUACAGUCCGACGAUCUCUGACAACCUUGGCUGGAAUGACAGCUUCACAAACAACAGAUUUUCCUCUUCCCUCUAUCCAAUUUAUAGCAGCAGGUUUCUUGUCAGUACAAUAGUUACCACUAACGGCUAGAAUCUGCAACAGAGGAUUGAGCAUCA
B2: chr22:19452774:19452775:-_ENSG00000070010_ENST00000399523|hu_hu|hu_hu_hu_mus_False|18_88 (ssRNA)
RNA: GGGAGUUCUACAGUCCGACGAUCCUUCUCAUUGUAGUUGAUAGCAAUCACAUCCCCAGUCGUCAGACAGGCGAAGUUUCUCAAUGCAUUUUCUAAUACCGCUUUAGGGUUGGUAAUGUCCAGGAAGUCUGGGCUCUGAGGCUGCAACAGAGGAUUGAGCAUCA
B3: chrX:100667754:100667755:+_ENSG00000126945_ENST00000316594|hu_hu|FALSE|FALSE (ssRNA)
RNA: GGGAGUUCUACAGUCCGACGAUCUCCGUAUCUAUGAUCAGACAUUCCUGAAAAACAGUAAUUGAGGUCUCUUCCAAAUCUAUCAGACCCAAAGCCAUAUCCAUCAUUAUAGCCACCAUAGUCAUCAUAGCCUCCAUACCCUCCCAACAGAGGAUUGAGCAUCA
B4: 31508769_31511148_1743_CDS_ENSG00000113360_ENST00000513349|human|control|control (ssRNA)
RNA: GGGAGUUCUACAGUCCGACGAUCAGGGUGGGCCUUUUUGCGUUUGAUUUCUGCAAUAACGUCAAAAACUUCAGAGUCUGAGCUGCUAGAACAGGUGCUGUCCUCAUCAGACUCACACUCGGAUUCACUGGAACUCUCUAAAUCCAACAGAGGAUUGAGCAUCA
B5: chr3:154749246:154749247:-_ENSMUSG00000053870_ENSMUST00000066568|mus_hu|FALSE|FALSE (ssRNA)
RNA: GGGAGUUCUACAGUCCGACGAUCGCCAUUUUUAUUAUUAAAAAUAGAAUUACAGUUGAGGAGAGAAGUGCCAGUGAAUACUUAGAACUUCACUGGACCAAAAGCCUCAAAAAAGAUGGAAAAAUUCCAAAGGUAUGCUUAGAACAACAGAGGAUUGAGCAUCA
B6: chr3:127788656:127788657:+_ENSG00000058262_ENST00000243253|hu_hu|motif|central (ssRNA)
RNA: GGGAGUUCUACAGUCCGACGAUCCACUUUCACAGUUCUUUUUGCCAGUGCCAGGAUAAAAAGCAAAAUUUUAAAUUGGAAAAUGUCGGGCACUUUACACAGUGGAAUGAAAGAAUACGAAAUUCAAAAACAUUAUUAAAAGUCCAACAGAGGAUUGAGCAUCA
B7: chr17:65740002:65740003:+_ENSG00000130935_ENST00000581375|hu_hu|hu_hu_hu_mus_False|48_58 (ssRNA)
RNA: GGGAGUUCUACAGUCCGACGAUCAACAAAUCUUUCUUCCCUGGACGAACAGGAAGAUUCAUAUUAAAAAAAAUAUAUGUCUAUGAAGGAGAAUUGAGUGGCCACACCUUUACUCCCAGCACUUUGGGAGGUGGAUCUCUGAGUCAACAGAGGAUUGAGCAUCA
B8: chr1:163112212:163112213:-_ENSG00000143248_ENST00000313961|hu_hu|hu_hu_hu_mus_False|48_48 (ssRNA)
RNA: GGGAGUUCUACAGUCCGACGAUCUUUUAUUAUCAGUAAGAGUGAGUUACAUACUAGGCAAAGUAUUGGAUACAAUAAUCAGGAAACAAACACAAUUGGUCCAGAAUUUAAAACUUUAUGAGCGAAGUGCUGGCACAGGACUUACAACAGAGGAUUGAGCAUCA
B9: 95941554_95941674_2216_3pUTR_ENSG00000164938_ENST00000448464|human|control|control (ssRNA)
RNA: GGGAGUUCUACAGUCCGACGAUCGCCAGAGUGGUUAAAGAUUUUGCCUGAAGUUAAAACAAAAAAUGAAAAGUCACUUGGACUGCAGGGAAGAAUACUUACAAUACAAGGCAAUUAAAAAAAAAAAAAGAAAAAAGUUGAGCCCAACAGAGGAUUGAGCAUCA
B10: chr16:94664382:94664383:+_ENSMUSG00000040785_ENSMUST00000117648|mus_hu|motif|central (ssRNA)
RNA: GGGAGUUCUACAGUCCGACGAUCAAAAGCUGGUGCUGAAGAUGAAUCUGACACUGGUUUAGACUUUACAUCUGGUUUAAAUUCCCGGGCAGCUGGAUUCAGUUGUAGUUUAACUCGUACAUACUCCCCUGCUUUUGAAAUUUCCAACAGAGGAUUGAGCAUCA
B11: chr3:127788656:127788657:+_ENSG00000058262_ENST00000243253|hu_mus|motif|central (ssRNA)
RNA: GGGAGUUCUACAGUCCGACGAUCAAUUCACUUCUACUGGUUUUUUGCCAAUGCCAGAAAAAGCAAAAUUUCAAAUUGGAAAUUUCCGGGCACUUUACACAGUGGAAUGAAAAGAUAUGAAAUUUUAAAAAAAAUUAAAAAAAACAACAGAGGAUUGAGCAUCA
B12: 140276459_140277056_1559_CDS_ENSMUSG00000040945_ENSMUST00000038893|mouse|control|control (ssRNA)
RNA: GGGAGUUCUACAGUCCGACGAUCGUCUCGCGCUAUCACCAAGGAGUGUGAAUAGCCCAUGGCCACCUGUUCGGAGAAGAUGCCAUCCAGAGUCUUCACCUCCUGGGCCGCAGUAGAAGACUUGGGCUUGUGGUCCCCAUACCCCAACAGAGGAUUGAGCAUCA
B13: chr18:77696836:77696837:-_ENSMUSG00000025427_ENSMUST00000026494|mus_mus|FALSE|FALSE (ssRNA)
RNA: GGGAGUUCUACAGUCCGACGAUCUCCUCGGGAUAGAGGGAUGAGAGGGCUUAGGAAUGUAGGGAGGGGAGGGAAGACAGAGAGCAGACUUGAGGUGGGGAAAGAGGCCUGGGGGAGGGGGCACGAGUGACAAGUGAAAGGAUUCAACAGAGGAUUGAGCAUCA
B14: chr11:71671816:71671817:+_ENSG00000137522_ENST00000530137|hu_hu|FALSE|FALSE (ssRNA)
RNA: GGGAGUUCUACAGUCCGACGAUCGCGAUGAGGAUGAGGACCAUUUCAGCAUGCAUAGCUUCAUGGCCACGGUGCUUGGCAUGCAUGCGUGCGUGCUCGACCCUCAUCCAGCUCCCGUUCCCCAGCAGCACCACCUCCAACCUCCAACAGAGGAUUGAGCAUCA

What follows are binders tested against T1, UNK ZnF1-3 (assay: nsRBNS (natural sequence RNA bind-n-seq); RBNS binding buffer (assumed for nsRBNS): 25 mM Tris pH 7.5, 150 mM KCl, 3 mM MgCl2, 0.01% Triton X-100, 500 ug/ml BSA, 20 U/ml SUPERase-In, 4 C; UNK is unkempt and MSI1 is Musashi-1; names of the RNAs are library labels; protein concentration not given here; high values mean tight binding).

Binder | binding signal
B1 | 1.16 enrichment R
B2 | 0.83 enrichment R
B3 | 1.11 enrichment R
B4 | 0.49 enrichment R
B5 | 2.22 enrichment R
B6 | 4.09 enrichment R
B7 | 1.64 enrichment R
B8 | 1.39 enrichment R
B9 | 12.6 enrichment R
B10 | 1.16 enrichment R
B11 | 6.28 enrichment R
B12 | 0.829 enrichment R
B13 | 2.5 enrichment R
B14 | 0.585 enrichment R
